# Assay outcomes from PubChem BioAssay.
# MIN6 prolif-1: inducers of MIN6 beta-cell proliferation, primary screen, ATP luminescence, uHTS; MIN6 cells proliferation, ATPlite luminescence, 48 h; cells starved in 0.2% serum; 100% = growth in 10% serum; proliferation, % at 10 µM; 330,000 compounds, 0.29% hits;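 active = compounds whose signal lies at least 3.5 SD above the mean of all wells on their plate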;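 note: 0% = DMSO-treated cells in low-serum medium and 100% = 10% serum control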
# A1 inh: caspase 3/7 activation in MEF A1-2A-BIM cells, primary screen, A1 inhibitor project, cell-based, luminescence, HTS; caspase activation, % (test concentration not listed); Caspase-Glo 3/7 luminescence, 3 h; percent of clofoctol response, vehicle zero; 330,000 compounds, 0.066% hits;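 active = over half of replicate activation scores above 10%, or exactly half above 10 with the replicate mean above 10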
# APOBEC3A inh: APOBEC3A ssDNA deaminase inhibitors, primary screen, selectivity assay for APOBEC3G inhibitor project, biochemical, FAM/TAMRA oligo cleavage fluorescence; DNA dC->dU-editing enzyme APOBEC-3A (Homo sapiens), P31941; recombinant A3A, FAM/TAMRA ssDNA deamination fluorescence; inhibition, % at 20 µM; 330,000 compounds, 0.41% hits; AID 493011, 2011;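 active = at least 40% inhibition at 20 µM here, with at most 30% in a related deaminase screen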;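 note: plate controls were A3A with DMSO for no effect and wells lacking A3A enzyme for full effect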
# Target sequence (P31941 whole entry, looked up): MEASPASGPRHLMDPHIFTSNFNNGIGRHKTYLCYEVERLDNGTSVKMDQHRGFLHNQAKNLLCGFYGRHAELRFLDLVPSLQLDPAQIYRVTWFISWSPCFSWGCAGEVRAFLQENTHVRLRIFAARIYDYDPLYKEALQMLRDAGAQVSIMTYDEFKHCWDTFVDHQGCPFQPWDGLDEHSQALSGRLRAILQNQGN
# APOBEC3G inh: APOBEC3G DNA deaminase inhibitors, primary screen, biochemical, fluorescence, single-stranded DNA substrate, uHTS; recombinant A3G, ssDNA deamination FAM/TAMRA fluorescence; inhibition, % at 20 µM; 330,000 compounds, 0.28% hits;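 active = inhibition of at least 40% at 20 µM, with no more than 30% in the related APOBEC3A deaminase screen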;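 note: plate controls were DMSO wells with A3G for no effect and wells lacking A3G enzyme for full effect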
# Target sequence (Q9HC16 whole entry, looked up): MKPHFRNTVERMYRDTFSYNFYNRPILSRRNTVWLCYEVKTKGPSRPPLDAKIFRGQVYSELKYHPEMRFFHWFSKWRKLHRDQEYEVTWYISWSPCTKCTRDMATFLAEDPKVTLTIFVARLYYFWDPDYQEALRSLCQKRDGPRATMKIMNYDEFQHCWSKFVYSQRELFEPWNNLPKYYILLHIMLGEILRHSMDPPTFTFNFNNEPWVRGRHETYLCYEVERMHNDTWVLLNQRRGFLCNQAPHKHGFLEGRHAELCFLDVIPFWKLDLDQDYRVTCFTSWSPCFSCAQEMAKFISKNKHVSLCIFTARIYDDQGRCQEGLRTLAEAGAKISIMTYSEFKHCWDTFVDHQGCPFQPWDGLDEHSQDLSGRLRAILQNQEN
# MIN6 prolif-2: inducers of beta-cell proliferation in MIN6, confirmation, MIN6 cells, mouse | shares compounds with MIN6 prolif-1 | ATPlite luminescence, 48 h; cells kept in 0.2% serum; scaled between 0.2% and 10% serum | proliferation increase, % at 50 µM | 920 tested, under 10 active | AID 463095, 2010;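 active = proliferation increase above 40% at any of the four tested concentrations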
# Numbers without * were called inactive; ? = inconclusive; . = no result given. Hits are enriched below; roughly 1.1% of the tested compounds scored in any of these assays.
SMILES,MIN6 prolif-1,A1 inh,APOBEC3A inh,APOBEC3G inh,MIN6 prolif-2
Nc1ccccc1SCc1ccccc1Cl,-1.5,0.0,1.5,-3.4,.
COc1cccc(CNc2ccc3[nH]c(=O)[nH]c3c2)c1OCc1ccccc1F,-3.1,-0.1,2.4,0.1,.
O=C(COc1ccc(Br)cc1)NCC1COc2ccccc2O1 (stereo not drawn),-3.2,-0.7,-3.0,-2.3,.
O=C1C2C3C=CC(C3)C2C(=O)N1c1ccc2ccccc2c1 (stereo not drawn),-0.3,-0.2,1.3,-2.2,.
O=S(=O)(Nc1ccc(Br)cc1)c1cccc(NC(=S)NCCN2CCOCC2)c1,-2.9,0.2,-3.9,-6.1,.
O=C(Cc1ccc(Cl)cc1)Nc1ccc(CN2CCCCC2)cc1,-0.8,-1.0,-1.5,-6.2,.
CCOC(=O)C1C(=O)CC(C)(O)C(C(=O)OCC)C1c1ccc(N(CC)CC)cc1 (stereo not drawn),5.1*,-1.2,-1.1,-4.8,-1.0
S=c1[nH]nc(-c2ccco2)n1/N=C/C=C/c1ccco1,-1.4,0.0,62.5,72.9,.
CCc1ccc(NC(=O)C2=CC=CN3CCS(=O)(=O)N=C23)cc1,10.8*,0.1,0.9,-11.1,-4.0
CCCCCCCN1C/C=C\C(c2ccc(OC)cc2)N(Cc2ccc(F)cc2)C(=O)[C@H]1Cc1ccccc1 (stereo partly drawn),-6.7,0.6,1.3,-0.2,.
Cc1cccc(C(=O)OCC(=O)c2ccc(CC(=O)N3CCOCC3)s2)c1C,-1.7,.,11.9,6.9,.
O=C(Cn1cc2c(n1)CCCCC2)NCc1ccccc1,-1.1,?,6.1,2.4,.
CCCn1cnc2scc(-c3ccc(OC)cc3)c2c1=O,-1.7,-0.4,-7.6,-4.4,.
COc1ccccc1CNC(=O)c1cc(C(=O)CC(C)C)c[nH]1,-0.4,0.0,-3.1,-6.5,.
CCOc1ncccc1C(=O)OC(C)C(=O)Nc1ccc(N2CCOCC2)cc1 (stereo not drawn),10.1*,-0.3,-1.1,-4.3,3.6
CCC(NC(C)C)C(O)c1ccc(O)c2[nH]c(=O)ccc12 (stereo not drawn),19.0*,0.8,-2.6,-6.6,-0.4
O=C(CCC(=O)N1CCOc2ccccc21)Nc1ccccc1Br,3.3,1.0,-1.1,-1.6,.
Cc1nc(N)c(C#N)c(-c2cccnc2)c1C,9.6*,0.7,-0.7,-3.5,9.5
CCN(CC)CCCC1(CN)OCCc2ccccc21 (stereo not drawn),8.4*,1.2,-2.3,-4.0,0.2
C[C@@H]1C[C@@H]2OC(=O)[C@]3(C)[C@H]2[C@@H](OC3(C)O)[C@]2(C)C(=O)CC[C@H]12 (stereo partly drawn),10.8*,-0.5,-1.3,-5.3,0.5
Cc1cccc(-n2ncc3c(=O)[nH]c(SCC(=O)N4CC(=O)Nc5ccccc54)nc32)c1,10.9*,-0.6,0.1,-8.3,-0.3
O=C(N/N=C/c1cc2c(cc1Cl)OCO2)c1ccncc1,0.3,-0.3,-2.6,-5.1,.
CCc1ccccc1N(C(=O)c1snc(C(N)=O)c1N)C(C(=O)NCC1CCCO1)c1ccc(N(C)C)cc1 (stereo not drawn),8.7*,.,-4.4,-4.5,-0.6
O=C(O)CNC(=S)N(Cc1ccc(F)cc1)C1CCCCC1,8.2*,-0.8,-3.8,-8.0,-2.5
O=[N+]([O-])c1cccc(NC2=NCCC2)c1,-1.9,0.8,-0.9,-5.3,.
SMILES,MIN6 prolif-1,A1 inh,APOBEC3A inh,APOBEC3G inh,MIN6 prolif-2
CC1CCC(n2c(=S)[nH]c3ccccc3c2=O)CC1 (stereo not drawn),11.0*,0.0,-1.7,-2.8,-3.5
O=C(Nc1ccc(Br)cc1)c1cc([N+](=O)[O-])cc([N+](=O)[O-])c1,-4.8,0.3,-5.2,-5.1,.
O=C(CSc1nnc(NC(=O)c2ccccc2)s1)NCc1ccco1,-6.1,-4.4,2.5,-1.7,.
CCOC(=O)c1c(C)[nH]c(C)c1C(=O)COC(=O)/C=C/c1ccccc1[N+](=O)[O-],9.1*,0.8,-4.1,-7.2,-4.8
C=CCn1c(-c2cccc(OC)c2)nc2nc3ccccc3nc21,9.1*,-0.6,-0.7,-9.2,-2.7
Cc1ccc(N(C(=O)c2snc(C(N)=O)c2N)C(C(=O)NCC2CCCO2)c2ccc(C)o2)c(C)c1 (stereo not drawn),16.6*,0.6,3.3,-2.7,-6.3
O=C(NCc1ccc2c(c1)OCO2)c1ccc2c(c1)OCO2,-0.4,-0.6,1.8,8.4,.
CNCCCOc1cccc(OC(C)C)c1,6.3*,0.6,0.1,-1.2,-1.0
O=[N+]([O-])c1ccc(N2CCOCC2)cc1SCc1ccco1,0.0*,0.6,-4.4,-8.3,1.7
CC1CCC(NC(=O)C2CCN(C(=O)Nc3ccccc3)CC2)CC1 (stereo not drawn),-1.3,0.1,-3.2,-4.8,.
CCOC(=O)c1c(NC(=O)CC)sc(C(=O)NC2CCCC2)c1C,8.1*,1.2,-3.2,-6.7,-3.5
CCCCN(CC)C(=O)c1cc2c(=O)n3cccc(C)c3nc2s1,10.9*,-0.9,-1.5,-5.8,-6.2
O=C(O)CCc1ccc(-c2ccc(Cl)cc2)n1CC(=O)O,5.8*,-0.5,1.3,1.0,0.5
Cc1cccc(-c2c3c(=O)n(C)c(=O)n(C)c3c3cccnn23)c1,9.0*,0.3,3.5,6.4,-2.4
CCCN1Cc2cccc(C(=O)NCCc3ccccc3)c2C1=O,11.2*,0.0,1.7,-6.7,-1.7
O=C(CN(c1ccccc1)S(=O)(=O)c1ccccc1[N+](=O)[O-])Nc1cccnc1,5.5*,-0.2,-2.7,-3.8,-0.3
Nc1nonc1C(=O)N/N=C/c1cc2c(cc1Br)OCO2,-3.4,-1.0,-0.8,7.9,.
CC(C)c1cc(=O)[nH]c(N2CCN(Cc3ccc4c(c3)OCO4)CC2)n1,8.7*,1.2,1.6,-10.1,-1.8
Cc1c(C(=O)OCC(=O)Nc2ccc(C(=O)N(C)C)cc2)oc2ccccc12,-2.7,0.5,-2.2,-8.2,.
CC1CC(C)CN(C(=O)c2cc(S(=O)(=O)N3CCCCC3)ccc2Cl)C1 (stereo not drawn),14.0*,0.5,3.2,-4.9,-4.9
CCN1CCN(c2nc3ccccc3nc2C(C#N)S(=O)(=O)c2ccc(C)cc2)CC1 (stereo not drawn),-1.9,0.4,-0.7,-9.8,.
CCN(CC)Cc1c(C(=O)N/N=C/c2ccc(C)o2)nnn1-c1nonc1N,0.0*,0.2,-0.9,-3.5,3.7
CCCn1c(-c2ccc(OC)cc2)nc2nc3ccccc3nc21,1.6,-0.1,9.2,3.0,.
CCCc1cc(=O)oc2c(C)c(OC(C)C(=O)NCCN3CCOCC3)ccc12 (stereo not drawn),-1.9,1.9,-3.6,-8.7,.
